# Compound activity from PubChem.
# HTR5A inv ag: HTR5A inverse agonists in luminescence cell assay, primary screen, counter-screen for OPRM1-OPRD1 heterodimer inverse agonist project, full-deck HTS; HTR5A cell line, inverse agonism; 340,000 compounds, 0.083% hits; 5-hydroxytryptamine receptor 5A (Homo sapiens), P47898; inhibition, % at 9.3 µM; in the data active = inhibition mostly above about 23%, no sharp cut-off; inactive = mostly below about 18%;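 also: 0% = cells with DMSO and 100% = no-cell wells with DMSO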
# HTR5A ag ctr: HTR5A agonists in luminescence cell assay, primary screen, counter-screen for OPRM1-OPRD1 heterodimer agonist project, full-deck HTS; 5-hydroxytryptamine receptor 5A (Homo sapiens), P47898; cell-based; activation, % at 9.3 µM; 340,000 compounds, 0.61% hits; AID 504692, 2011; in the data active = activation mostly above about 9.5%, no sharp cut-off; inactive = mostly below about 7.6%;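 also: 0% = cells with vehicle only and 100% = reference agonist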
# MOR-DOR ag: agonists of OPRM1-OPRD1 heterodimerization, primary screen, cell-based, luminescence. Mu-type opioid receptor (Homo sapiens) + Delta-type opioid receptor (Homo sapiens), …. cells. activation, % at 9.3 µM. 340,000 compounds, 0.3% hits. AID 504326, 2011;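 also: 0% = vehicle-treated cells and 100% = reference agonist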
# Target sequence (P35372 whole entry, looked up): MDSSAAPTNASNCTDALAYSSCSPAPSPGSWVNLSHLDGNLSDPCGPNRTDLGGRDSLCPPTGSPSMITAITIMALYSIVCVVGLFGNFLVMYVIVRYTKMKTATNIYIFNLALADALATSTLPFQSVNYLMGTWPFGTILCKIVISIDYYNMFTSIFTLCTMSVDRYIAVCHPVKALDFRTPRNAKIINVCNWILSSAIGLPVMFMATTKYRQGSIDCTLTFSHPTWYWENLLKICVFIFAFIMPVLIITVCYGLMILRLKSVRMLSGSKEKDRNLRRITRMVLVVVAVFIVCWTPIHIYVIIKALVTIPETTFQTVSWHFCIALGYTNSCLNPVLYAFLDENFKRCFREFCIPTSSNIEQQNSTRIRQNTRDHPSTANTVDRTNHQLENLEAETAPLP
# Target sequence (P41143 whole entry, looked up): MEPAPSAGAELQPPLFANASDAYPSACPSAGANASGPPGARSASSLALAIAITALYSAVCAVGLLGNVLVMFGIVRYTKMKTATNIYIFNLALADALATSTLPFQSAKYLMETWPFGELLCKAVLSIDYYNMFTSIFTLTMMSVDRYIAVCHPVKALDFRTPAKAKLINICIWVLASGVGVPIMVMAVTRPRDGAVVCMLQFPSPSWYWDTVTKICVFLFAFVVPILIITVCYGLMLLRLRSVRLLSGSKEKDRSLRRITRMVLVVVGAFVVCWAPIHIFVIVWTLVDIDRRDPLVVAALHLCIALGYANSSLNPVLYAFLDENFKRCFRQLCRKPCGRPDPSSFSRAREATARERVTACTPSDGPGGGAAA
# OPRM1-OPRD1 inv: inverse agonists of MOR-DOR heterodimerization, primary screen, cell-based, luminescence; inhibition, % at 9.3 µM; 340,000 compounds, 0.21% hits; cell-based MOR-DOR heterodimer luminescence, inverse agonism; in the data active = inhibition above about 22%, passing the limit was not always enough;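 also: 0% = cells with DMSO and 100% = wells without cells with DMSO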
# MOR-DOR ag conf: agonists of MOR-DOR heterodimerization, confirmation, cell-based, luminescence; shares compounds with MOR-DOR ag; cells, luminescence complementation; activation, % at 9.3 µM; 830 compounds, 45% hits; AID 504904, 2011;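 also: 0% = vehicle-treated cells and 100% = reference agonist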
# HTR5A ag ctr2: HTR5A agonists in cells, counter-screen for OPRM1-OPRD1 heterodimer agonist project, cell-based, luminescence. shares compounds with MOR-DOR ag. HTR5A agonist counterscreen. activation, % at 9.3 µM. 830 compounds, 8% hits. AID 504905, 2011; in the data active = activation above about 17%;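 also: 0% = vehicle-treated cells and 100% = reference agonist response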
# OPRM1-D1 inv cf: inverse agonists of MOR-DOR heterodimerization, confirmation, cell-based, luminescence | shares compounds with OPRM1-OPRD1 inv | cells expressing OPRM1/OPRD1 heterodimer | inhibition, % at 9.3 µM | 580 compounds, 20% hits | AID 504900, 2011; in the data active = inhibition above about 32%;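 also: 0% = cells with DMSO and 100% = wells lacking cells with DMSO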
# HTR5A inv ctr2: HTR5A inverse agonists, counter-screen for OPRM1-OPRD1 inverse agonist project, cell-based, luminescence. shares compounds with OPRM1-OPRD1 inv. HTR5A-expressing cells, inverse agonism. inhibition, % at 9.3 µM. 580 tested, under 10 active. AID 504914, 2011; call rule not given here;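 also: 0% = cells with DMSO and 100% = no-cell wells with DMSO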
# * = called active by the depositor; i = inactive; . = no result shown. A selection: hits, their analogues and other compounds. The true share with any hit is near 1.1%. Rule as the data show it, unless noted: active = activation above about 18%; inactive = the rest.
SMILES,HTR5A inv ag,HTR5A ag ctr,MOR-DOR ag,OPRM1-OPRD1 inv,MOR-DOR ag conf,HTR5A ag ctr2,others
CCOC(=O)c1c(NC(=O)C(NCCN(C)C)c2ccccc2)sc2c1CCCC2 (stereo not given),-8,3,1,-6,.,.,
CC(=O)NC(CC(=O)NCC(c1ccco1)N(C)C)c1ccccc1 (stereo not given),-43,4,195*,i,226*,-1,
CCCc1nc2c(=O)n(C)c(=O)nc-2n(C)n1,-26,9.4*,28*,-130,337*,0,
Cc1ccccc1-n1c(=O)n(Cc2ccccc2)c(=O)c2[nH]cnc21,3,-8,-4,19,.,.,
CCC(C)N1CC(=O)N2C(c3ccc(OC)cc3OC)c3[nH]c4ccccc4c3C[C@H]2C1=O (stereo not given in full),-19,5,-1,4,.,.,
Cc1noc(C)c1CSc1ccccc1C(=O)O,-29,10,-1,6,.,.,
O=C(NCc1ccco1)c1cc2n(n1)C(C(F)(F)F)CC(c1ccc(Br)cc1)N2 (stereo not given),-21,3,19*,-94,0,3,
CC(CCc1ccccc1)NC(=O)c1ccc(NC(=O)c2ccccc2)cc1 (stereo not given),-4,2,26*,-181,7,2,
CCOC(=O)C1(CC2CCCCO2)CCN(Cc2ccc(OC)cc2F)CC1 (stereo not given),8,-3,48*,-278,59*,3,
Oc1ccc(Br)cc1CNc1cccc2cccnc12,-3,1,19*,-89,-2,-9,
COC(=O)c1ccc2c(=O)[nH]c(COC(=O)c3c(-c4ccccc4Cl)noc3C)nc2c1,6,4,4,-26,.,.,
CN(C)C(CNC(=O)/C=C/c1cccc(Cl)c1)c1ccccc1 (stereo not given),9,-3,275*,i,10,6,
CCN(c1ccccc1)S(=O)(=O)c1cc(C(=O)NCC(c2ccc(OC)cc2)N(C)C)ccc1C (stereo not given),-16,4,20*,-107,6,2,
CCOC(=O)c1c(-c2ccc(C)cc2)csc1NC(=S)NC(=O)c1ccccc1,21,1,-1,3,.,.,
CCC(=O)Nc1ccc(C(=O)COC(=O)c2sc(C)nc2C)cc1,3,-1,-2,11,.,.,
O=C(Nc1ccccn1)c1cc2cc([N+](=O)[O-])ccc2s1,2,2,61*,-303,31*,4,
COc1ccc(-c2nc(CN3CCC(C(=O)NC4CCCc5ccccc54)CC3)c(C)o2)cc1OC (stereo not given),5,2,199*,i,38*,5,
CCc1noc(C)c1C(=O)N(CC)CC(=O)Nc1cc(Cl)ccc1C,0,11,-2,7,.,.,
Cc1ccc(C)c(NC(=O)CN2C(=O)NC(CCc3ccccc3)C2=O)c1 (stereo not given),-5,1,-3,14,.,.,
CC(C)C1CC(CCNCc2ccc(N(C)C)cc2)(c2ccccc2)CCO1 (stereo not given),-20,7,21*,-113,25*,-1,
Cc1ccc(NC(=O)CS(=O)CC(=O)Nc2ccccc2-c2ccc(C)o2)cc1 (stereo not given),8,-3,-6,35*,.,.,OPRM1-D1 inv cf=3;HTR5A inv ctr2=3
CCOC(=O)C1(CCOc2ccccc2)CCN(Cc2cccc3c2OCO3)CC1,8,-3,18*,-93,14,6,
O=C(CN1C(=O)C(=O)c2ccccc21)OCN1C(=O)c2ccccc2C1=O,5,-2,-6,30,.,.,
CCN(Cc1ccccc1)S(=O)(=O)c1ccc(C(=O)N(CCCN(C)C)c2nc3c(F)cccc3s2)cc1,-6,-1,144*,i,26*,3,
COc1ccc(-c2nc3ncccn3c2Nc2ccc3c(c2)OCCO3)cc1,7,2,6,-35,.,.,
SMILES,HTR5A inv ag,HTR5A ag ctr,MOR-DOR ag,OPRM1-OPRD1 inv,MOR-DOR ag conf,HTR5A ag ctr2,others
CN(C)C(CNC(=O)NC1CCCCC1)c1cccnc1 (stereo not given),3,1,158*,i,148*,-2,
CN(C)C(CNC(=O)c1ccc2ccccc2c1)c1ccco1 (stereo not given),-3,1,30*,-158,33*,4,
Oc1cccc(C(=S)N2CCN(Cc3ccccc3)CC2)c1,16,-2,32*,-172,5,0,
Cc1ccc(S(=O)(=O)Nc2cccc(C(=O)NCC(c3ccccc3)N(C)C)c2)cc1F (stereo not given),19,-8,51*,-263,0,0,
CCOC(=O)c1oc2c(CN3CCN(C)CC3)c(O)c(CC)cc2c(=O)c1-c1nc2ccccc2s1,4,-2,-3,14,.,.,
Cn1c(SSc2ccc(-c3cccnc3)n2C)ccc1-c1cccnc1,-1,0,-8,41*,.,.,OPRM1-D1 inv cf=30;HTR5A inv ctr2=13
CC(=O)Nc1sc(N/N=C/c2ccc(O)cc2)nc1-c1ccc(C)cc1,0,0,-1,4,.,.,
Cc1cc(NC(=O)NC(=O)c2ccccc2NC(=O)CN)ccc1Oc1ncc(Br)cn1,3,-1,-2,10,.,.,
CCOc1ccccc1N1CCN(C(=O)NC2CCCCC2)CC1,-14,0,-3,19,.,.,
O=C(NNC(=O)c1cccc2ccccc12)c1ccccc1O,-32,5,-2,13,.,.,
O=C(Cc1ccc2c(c1)OCCO2)Nc1cc(Cl)ccc1N1CCOCC1,15,0,3,-21,.,.,
CCOc1ccc(CN(C(=O)c2oc3cc(C)ccc3c2C)C2CCS(=O)(=O)C2)cc1 (stereo not given),0,2,5,-28,.,.,
CCOc1ccc(Nc2c3ccccc3nc3ccccc23)cc1,-4,-2,20*,-100,37*,1,
CCOC(=O)C1(CC2CC2)CCN(Cc2ccc3cccc(F)c3n2)CC1,-14,5,24*,-121,28*,0,
COc1ccc2c(c1)C(=O)C(=O)N2CC1COc2ccccc2O1 (stereo not given),18,-5,-8,38*,.,.,OPRM1-D1 inv cf=22;HTR5A inv ctr2=-2
O=C1C(c2c(O)[nH]c3ccccc23)=Nc2ccccc21,-7,-5,-2,13,.,.,
